High-throughput results deposited in PubChem BioAssay by National Center for Advancing Translational Sciences (NCATS).
Compounds with a hit are over-represented: about 10% of the library has one in this group of screens.
G9a block: qHTS Assay for Inhibitors of Histone Lysine Methyltransferase G9a; Histone-lysine N-methyltransferase EHMT2 (Homo sapiens), Q96KQ7; G9a H3K9 monomethylation, AlphaScreen, 2 h; Potency, µM (doses to about 102 µM), inactives show at the highest dose activity, negative = inhibition, actives largely listed as inhibitors; 8.8% of 350,000 active; further: potency means the concentration at half of the fitted maximal effect; on the % scale 0 is the no-effect control and ±100 the full control effect; nearly all actives have a fitted effect of over 75% in size
Target sequence (Q96KQ7 913-1193 limits assumed): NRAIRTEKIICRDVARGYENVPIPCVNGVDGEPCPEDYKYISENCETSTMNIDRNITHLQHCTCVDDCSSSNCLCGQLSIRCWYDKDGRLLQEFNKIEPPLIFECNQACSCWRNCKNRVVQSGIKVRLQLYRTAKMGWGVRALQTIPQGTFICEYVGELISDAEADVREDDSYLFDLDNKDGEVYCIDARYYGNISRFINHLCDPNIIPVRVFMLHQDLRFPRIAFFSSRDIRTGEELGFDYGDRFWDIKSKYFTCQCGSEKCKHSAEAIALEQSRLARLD
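Compounds were preincubated with 20 nM G9a for 15 min, after which biotinylated H3K9 peptide (500 nM) and SAM (20 uM) started a 2 h room-temperature reaction. Monomethylated product was quantified by antibody-based AlphaScreen chemiluminescence.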
BAZ2B block: qHTS Assay for Inhibitors of BAZ2B; AlphaScreen BAZ2B-H3K14Ac peptide displacement; Potency, µM (doses to about 114 µM), for the others: at the top dose activity change, negative = inhibition, most hits filed as inhibitors; 4.4% of 360,000 active; AID 504333, 2011; further: potency means the concentration at half of the fitted maximal effect; on the % scale 0 is the no-effect control and ±100 the full control effect; nearly all actives have a fitted effect of over 60% in size
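Multi-concentration screen (max 110 uM) measuring displacement of acetylated histone H3 peptide from BAZ2B by AlphaScreen, using 50 nM protein, 50 nM peptide and 10 ug/mL streptavidin donor plus Ni-chelate acceptor beads.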
CtBP-E1A blk: qHTS Assay for Inhibitors of the CtBP/E1A Interaction. AlphaScreen GST-E1A/His-CtBP binding, 1536-well; active compounds read low. activity change, % (no concentration beside the values). 0.49% of 340,000 active; in the data active means activity change below about -65%; inconclusive means mostly about -30% to -63%; further: on the % scale 0 is the no-effect control and ±100 the full control effect
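Protein mix (5X: 125 nM each GST-E1A, His-CtBP) was incubated with pinned compound 2 h at 37 deg C in dark, in 50 mM Tris pH 8.0 buffer with 300 mM NaCl. Glutathione donor and nickel acceptor beads followed; AlphaScreen signal read after 1 h.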
JMJD2A Tudor: qHTS Assay for Inhibitors of JMJD2A-Tudor Domain; Lysine-specific demethylase 4A (Homo sapiens), O75164; Potency, µM (titrated, usually from 114 µM), for the others: at the top dose activity change, negative = inhibition, usual class: inhibitors; 4.4% of 390,000 active; AlphaScreen JMJD2A-Tudor / H3K4me3 peptide binding; further: potency means the concentration at half of the fitted maximal effect; on the % scale 0 is the no-effect control and ±100 the full control effect; nearly all actives have a fitted effect of over 50% in size
HP1b binding inh: HTS for Inhibitors of HP1-beta Chromodomain Interactions with Methylated Histone Tails | Chromobox protein homolog 1 (Homo sapiens), P83916 | AlphaScreen HP1-beta / biotin-H3K9me3 peptide binding | Potency, µM (titrated, usually from 114 µM), for the others: at the top dose activity change, negative = inhibition, usual class: inhibitors | 0.56% of 390,000 active | AID 540317, 2011; further: potency means the concentration at half of the fitted maximal effect; nearly all actives have a fitted effect of over 70% in size
Target sequence (P83916 whole entry, looked up): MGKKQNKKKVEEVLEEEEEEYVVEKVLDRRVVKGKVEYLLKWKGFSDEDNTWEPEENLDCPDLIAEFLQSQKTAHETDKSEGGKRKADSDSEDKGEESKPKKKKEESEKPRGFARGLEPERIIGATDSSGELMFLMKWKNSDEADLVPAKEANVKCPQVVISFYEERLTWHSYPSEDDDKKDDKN
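Compound inhibition of the preformed complex between 50 nM HP1-beta and 50 nM biotinylated H3K9me3 peptide was read by AlphaScreen. Buffer was PBS pH 7.4 with 0.01% Tween-20. Incubations ran 30 min at room temperature, with 10 ug/mL donor/acceptor beads.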
Six1-Eya2 blk: qHTS Assay for Inhibitors of the Six1/Eya2 Interaction | Homeobox protein SIX1 (Homo sapiens) + Protein phosphatase EYA2 (Homo sapiens), … | AlphaScreen GST-Six1/His-Eya2 binding, biochemical; active compounds read low | activity change, % (test concentration not listed) | 0.56% of 360,000 active | AID 651725, 2012; in the data active means activity change below about -65%; inconclusive means mostly about -30% to -63%; further: on the % scale 0 is the no-effect control and ±100 the full control effect
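GST-Six1 + His-Eya2 (5X stock: 250/500 nM); Tris pH 8.0, 300 mM NaCl, 0.05% BSA, 0.02% Tween 20; GSH donor/Ni acceptor beads; 1 h 37 °C dark; AlphaScreen readout.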
An asterisk follows results filed as active; u = inconclusive; x = not tested or not shown; [ ] = remark or other dose. Unless noted, the call rests on the fitted dose curve; in most records, active means well fitted inhibition curve with a large enough effect; inconclusive means small, poorly fitted or top-dose-only effect; inactive means no such curve, though single readings can be large or run the other way.

SMILES	G9a block	BAZ2B block	CtBP-E1A blk	JMJD2A Tudor	HP1b binding inh	Six1-Eya2 blk
COc1ccc(C(=O)NCC2(c3ccccc3)CCOCC2)cc1[N+](=O)[O-]	18.1%[59 µM]	-1.7%	16.0	31.6µM*	u	3.6
O=C(O)c1ccc(Nc2nc3ccccc3nc2NS(=O)(=O)c2cccs2)cc1	50.1µM*	-9.5%[57.1 µM]	-3.7	-23.0%	52.7%	5.7
CC(=O)Nc1ccccc1-c1nc2ccccc2n(CC(=O)c2ccc(C)c(C)c2)c1=O	-29.0%[59 µM]	-1.9%	x	-4.3%	35.9%	x
N#Cc1nc(COc2ccccc2)oc1N1CCN(c2cccc(Cl)c2)CC1	u	u	-3.2	-25.1%	-22.6%	-1.0
COc1cc(NS(=O)(=O)c2ccc(N/C=C\C(=O)c3ccc(OC)c(OC)c3)cc2)nc(OC)n1	u	-10.3%	-6.2	-13.4%	26.7%	u
Cc1cc(NC(=O)CCOc2ccc(F)cc2)no1	56.2µM*	-8.8%	10.1	-0.7%	35.8%	-1.1
CCOC(=O)c1c(S(=O)(=O)N2CCCC(C(=O)N3CCN(c4cc(C)ccc4C)CC3)C2)c(C)n(C)c1C (stereo not drawn)	-7.1%[59 µM]	-18.2%	x	u	-6.3%	x
Cc1cccc(C)c1-n1ncc(C(=O)NC2CCCC2)c1C1CCN(C(=O)OC(C)(C)C)CC1	1.3%[59 µM]	8.6%[57.1 µM]	x	-9.1%	22.8%	x
CC(=O)N1CCCC1c1nc2ccccc2n1Cc1ccccc1Cl (stereo not drawn)	-31.8%[59 µM]	-17.0%	x	-13.2%	6.2%	x
Cc1cc(C)cc(-n2c(C)nc3cc(C(=O)NCc4ccc(F)cc4)ccc32)c1	u	-16.3%	x	-34.9%	19.8%	x
CCOc1ccc(-c2nc(C#N)c(NCC3CCCO3)o2)cc1 (stereo not drawn)	-3.0%[59 µM]	-38.4%	-19.9	-31.6%	13.3%	-12.8
O=C1Nc2ccc(C(=O)O)c(O)c2C1=O	x	x	-0.8	56.2µM*	-0.9%	-15.1
COc1ccccc1CNC(=O)c1cc2cccc3c2n1CC(C)S3 (stereo not drawn)	-7.9%[59 µM]	5.0%	x	-20.0%	37.6%	x
CCOc1ccc(S(=O)(=O)N2CCN(c3nc(-c4ccccc4)nc4ccccc34)CC2)cc1	x	x	x	-20.4%	17.8%	x
CC(C)(C)OC(=O)N1CCC(c2nnc(SCc3ccccc3)o2)CC1	21.1%[59 µM]	7.1%	x	7.1%	35.0%	x
COCCSc1ccccc1C(=O)Nc1nncs1	25.1µM*	-18.9%	0.3	-3.7%	43.0%	-1.0
CCc1ccc(S(=O)(=O)c2nnn3c2nc(NCc2cccc(OC)c2)c2cc(Cl)ccc23)cc1	1.0%[59 µM]	-0.1%	x	-12.4%	21.5%	x
COc1ccc(NC(=O)CSc2nccn2Cc2ccccc2)c(OC)c1	44.7µM*	u	0.0	-26.5%	-3.8%	11.7
Cc1ccc(C(=O)NC(=S)N2CC(C)OC(C)C2)cc1[N+](=O)[O-] (stereo not drawn)	39.8µM*	-32.4%	5.5	-28.8%	2.6%	1.7
CN(C)CCCOc1cccc(Cl)c1	14.1µM*	79.4µM*	-1.0	17.8µM*	u	6.9
Cc1ccccc1-c1nnc(C2CCN(S(=O)(=O)c3ccc(Cl)cc3)CC2)o1	7.94µM*	-6.2%	x	1.0%	39.2%	x
O=C1C(c2ccc(C(F)(F)F)cc2)=C(Nc2ccc(Cl)cc2)c2ccccc21	-12.6%[59 µM]	-21.8%	x	-18.2%	4.4%	x
O=C1CCCC/C1=C\Nc1ccccc1C(=O)O	50.1µM*	-28.2%	-1.0	u	13.4%	-0.8
COc1ccc(NC(=O)c2ccc(NC(=O)CCS(=O)(=O)c3cccs3)cc2)cc1OC	1.3%[59 µM]	-12.6%	x	-19.8%	20.2%	x
COc1cccc(Nc2ncc3nc(-c4ccccc4)c(=O)n(C[C@H]4CCCO4)c3n2)c1	-0.6%[12.7 µM]	x	x	x	x	x
SMILES	G9a block	BAZ2B block	CtBP-E1A blk	JMJD2A Tudor	HP1b binding inh	Six1-Eya2 blk
Cc1ccc(C)c(NC(=O)CCn2nc(C)cc2C)c1	-4.2%[12.7 µM]	4.8%	3.9	-4.7%	15.0%	11.1
CCOC(=O)c1[nH]cnc1N=Nc1c(O)ccc2ccccc12	50.1µM*	11.2µM*	-70.4*	79.4µM*	-31.3%	-81.5*
Cc1cc(C)c(NC(=O)C2CCN(S(=O)(=O)c3c(C)noc3/C=C/c3ccccc3F)CC2)c(C)c1	12.4%[59 µM]	-0.8%	x	-12.5%	19.8%[57 µM]	x
N#CCCN(Cc1cccnc1)C(=O)Nc1ccc(Cl)c(Cl)c1	5.6%[12.7 µM]	-1.0%	1.5	-16.1%	56.5%	1.9
O=C(NCc1cccnc1)c1ccc(NC(=O)c2ccc(Br)cc2)cc1	44.7µM*	-12.9%	-2.6	-32.6%	35.3%	0.5
O=S(=O)(/C=C/c1ccccc1)N1CCOCC1	89.1µM*	-1.8%	9.7	4.3%	33.7%	1.7
Cc1ccc(C)c(Nc2nc(NCc3ccco3)nc3nccnc23)c1	x	x	x	-14.2%	67.2%	x
Cc1ccc(S(=O)(=O)Nc2nc(-c3ccc(F)cc3)cs2)cc1	50.1µM*	u	-5.3	-33.9%	-15.3%	-4.2
Cc1ccc(Nc2nc(CSc3nnc(-c4cccnc4)n3-c3ccccc3F)cs2)cc1	u	u	-6.2	u	19.9%	-3.3
COc1cccc(CNC(=O)c2oc3ccc4c(c3c2C)C(=O)CC(C)(C)O4)c1OC	-23.9%[59 µM]	-17.2%	x	-18.2%	29.6%	x
CCN(CC(=O)Nc1cccc(S(=O)(=O)N(C)c2ccccc2)c1)Cc1ccccc1	9.0%[12.7 µM]	32.3%	2.5	-11.7%	28.9%	2.2
Cc1ccc(-c2nc(CS(=O)(=O)CC(=O)N3CCN(c4cccc(C)c4C)CC3)c(C)o2)cc1	-43.8%[59 µM]	-7.6%	x	-2.7%	16.3%	x
CCOc1ccc(-c2nnn(CC(=O)Nc3ccccc3OC)n2)cc1OCC	15.0%[2.33 µM]	5.5%	12.5	-8.6%	27.8%	1.9
O=C(O)c1ccccc1N/N=C/c1c(Sc2nnnn2-c2ccccc2)nc2ccccn2c1=O	39.8µM*	44.7µM*	-1.5	u	-24.9%	0.8
CCOC(=O)c1c(C)[nH]c(CCC(=O)NCc2cccc(C)c2)c1C	-0.1%[59 µM]	-13.6%	x	-10.1%	25.7%[57 µM]	x
COc1ccccc1N=Nc1c(O)[nH]c2ccc(Br)cc12	-9.6%	3.2%	3.2	44.7µM*	-2.1%	-4.6
COc1cccc(CNc2ccc3[nH]c(=O)[nH]c3c2)c1OCc1ccccc1Cl	x	12.6µM*	u	39.8µM*	u	u
COC(=O)c1cccc(Nc2ncnc3sccc23)c1	35.5µM*	x	0.8	-12.0%	53.6%	-0.3
Cc1ccc(N=C2C(=O)Nc3ccc(C)c(Br)c32)cc1	1.26µM*	u	x	u	-17.8%	2.4
O=S(=O)(Cc1ccccc1)N1CCN(c2ncccn2)CC1	15.0%	-4.9%	5.0	-2.8%	55.5%	1.5
